Mcl-1 Bim block – disrupts Bim peptide binding to human Mcl-1; Q07820; inhibition, % at 10 µM; 0.1% of 190,000 active; Bead-based flow cytometry, Bim peptide-Mcl-1 binding; in the data active = inhibition above about 40%;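 also: 0% = no compound tracer wells and 100% = peptide blocker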
BCLXL inh – inhibitors of human Bcl-xL; Q07817; GST-Bcl-xL / FITC-Bim BH3 peptide fluorescence polarization; inhibition, % at 10.9 µM; 0.7% of 320,000 active;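 active = inhibition above the mean of all tested compounds plus 3 SD, cutoff set per campaign, cut at about 30% in these data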;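 also: 0% = DMSO wells and 100% = unlabeled Bim-BH3 peptide competitor; inhibitors lower millipolarization by displacing the labeled peptide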
Target sequence (Q07817 whole entry, looked up): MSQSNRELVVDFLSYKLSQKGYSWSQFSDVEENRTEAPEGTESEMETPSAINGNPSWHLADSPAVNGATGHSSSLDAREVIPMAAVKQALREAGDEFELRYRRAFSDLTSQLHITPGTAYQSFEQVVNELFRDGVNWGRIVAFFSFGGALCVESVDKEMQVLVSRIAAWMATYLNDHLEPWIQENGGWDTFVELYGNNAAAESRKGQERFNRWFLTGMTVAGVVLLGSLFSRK
MCL1-BIM inh – MCL1-BIM-BH3 interaction inhibition (human) | GST-MCL1 / FITC-Bim-BH3 fluorescence polarization | AID 2057 | Q07820 | inhibition, % at 10.9 µM | 0.68% of 320,000 active;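 active = inhibition above the mean inhibition of all tested compounds plus 3 SD, set per campaign, cut at about 40% in these data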;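 also: 0% = DMSO wells and 100% = unlabeled Bim-BH3 peptide control; higher means more loss of mP so more displacement of Bim peptide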
Mcl1-Noxa inh – Mcl-1/Noxa interaction inhibition. 1.5% of 220,000 active. TR-FRET Mcl-1/Noxa peptide binding, 2 h. Q07820. inhibition, % at 21.7 µM. AID 1022;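 active = compounds that cut the protein-peptide binding signal by more than 50% relative to plate controls in a single-dose test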;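 also: His-tagged Mcl-1 with rhodamine Noxa BH3 peptide and terbium anti-His antibody; 0% = Mcl-1 plus Noxa peptide wells and 100% = peptide-only wells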
GLD-1 TGE inh – GLD-1-TGE RNA interaction inhibition (C. elegans); purified GLD-1 + fluorescein TGE RNA, fluorescence polarization; inhibition, % at 5.96 µM; 0.44% of 320,000 active;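 active = percent inhibition above a per-plate cutoff, the plate mean of test compounds plus 3 SD, cut at about 30% in these data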;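 also: 0% = DMSO wells with GLD-1 and probe and 100% = wells lacking GLD-1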
Target sequence (Q17339 whole entry, looked up): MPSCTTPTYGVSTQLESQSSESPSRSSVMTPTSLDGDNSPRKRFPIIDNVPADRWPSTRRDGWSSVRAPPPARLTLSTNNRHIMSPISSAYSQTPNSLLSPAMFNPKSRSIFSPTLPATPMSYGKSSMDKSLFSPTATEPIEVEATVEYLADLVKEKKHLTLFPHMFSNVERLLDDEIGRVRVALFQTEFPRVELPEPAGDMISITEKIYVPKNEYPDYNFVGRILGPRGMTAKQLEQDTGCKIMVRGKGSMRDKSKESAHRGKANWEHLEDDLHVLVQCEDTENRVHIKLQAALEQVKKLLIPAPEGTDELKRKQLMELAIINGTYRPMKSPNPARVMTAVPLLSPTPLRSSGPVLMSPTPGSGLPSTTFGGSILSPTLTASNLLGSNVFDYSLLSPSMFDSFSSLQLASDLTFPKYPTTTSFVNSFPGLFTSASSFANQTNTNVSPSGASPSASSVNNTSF
Mcl1 Bid PPI – Mcl-1/Bid interaction inhibition | Q07820 | TR-FRET Mcl-1/Bid-Dy647 peptide binding, 1536-well | inhibition, % at 21.7 µM | 0.97% of 220,000 active | AID 1021;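 active = compounds that cut the binding signal by more than half at the single screening dose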;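 also: His-tagged Mcl-1 with europium anti-His antibody binding Bid BH3 peptide; 0% = Mcl-1 plus peptide wells and 100% = peptide-only wells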
The depositor's hits bear a star. Rows were chosen to be rich in hits. Some 2.3% of all compounds tested hit in one or more screens of this group.

O=C(CSc1nnc(CNC(=O)c2ccc(F)cc2)o1)NCC1CCCO1 (stereo not drawn) was read as BCLXL inh 5.0, MCL1-BIM inh -0.1 and GLD-1 TGE inh -0.3.
For CCC(C)NC(=O)c1csc2c1CCCCC2 (stereo not drawn) the results were Mcl-1 Bim block -1.0, BCLXL inh 0.6, MCL1-BIM inh 2.8, Mcl1-Noxa inh 15.8, GLD-1 TGE inh -1.6 and Mcl1 Bid PPI -18.7.
Screening Cc1cccc(/C=N/NC(=O)c2ccc(F)cc2)n1 returned BCLXL inh -2.0, MCL1-BIM inh 7.4 and GLD-1 TGE inh 7.7.
O=C1c2ccccc2-c2onc3c(Oc4ccccc4)cc(O)c1c23 was read as Mcl-1 Bim block 28.0, Mcl1-Noxa inh 59.2* and Mcl1 Bid PPI -22.6.
`CCOc1cc(C=C2C(=O)c3ccccc3C2=O)ccc1OCC(=O)Nc1ccc(C)cc1` gave Mcl-1 Bim block -2.0, BCLXL inh 15.3, MCL1-BIM inh 19.8, Mcl1-Noxa inh 42.5, GLD-1 TGE inh 5.9 and Mcl1 Bid PPI 86.4*.
`Cn1c2ccccc2c(=O)c2c(=O)n(-c3ccccc3)c(C3CCCCC3)nc21` gave Mcl-1 Bim block -3.0, BCLXL inh 4.7, MCL1-BIM inh 8.7, Mcl1-Noxa inh 19.1, GLD-1 TGE inh 1.5 and Mcl1 Bid PPI -9.4.
Screening O=C(NC1CCCCC1)c1cccc2c1C(=O)c1ccc(N3CCC(Cc4ccccc4)CC3)cc1S2(=O)=O returned GLD-1 TGE inh 62.1*.
`N#Cc1ccc(OCC(=O)Nc2ccc(N3CCCC3)cc2)cc1` gave BCLXL inh -7.9, MCL1-BIM inh 0.0 and GLD-1 TGE inh 0.4.
For Cc1cc(=O)n2[nH]c(-c3ccsc3-n3c(C)ccc3C)cc2n1 the results were BCLXL inh 8.3, MCL1-BIM inh 28.4, Mcl1-Noxa inh 96.6*, GLD-1 TGE inh -22.6 and Mcl1 Bid PPI -87.1.
CCN(CC)C1=CC2=CC(=C(C#N)C#N)CCC2CC1 (stereo not drawn) was read as Mcl-1 Bim block -6.0, BCLXL inh 51.8*, MCL1-BIM inh 20.0, Mcl1-Noxa inh -57.2, GLD-1 TGE inh -172.8 and Mcl1 Bid PPI -10.2.
Screening CCOc1ccc(Nc2c3ccccc3nc3ccccc23)cc1 returned BCLXL inh 2.4, MCL1-BIM inh 3.1, Mcl1-Noxa inh 53.2*, GLD-1 TGE inh 1.8 and Mcl1 Bid PPI 5.9.
`Cc1cc(SCC(=O)OCC(=O)N(C)c2ccccc2)nc2ccccc12` gave BCLXL inh 2.7, MCL1-BIM inh -4.5 and GLD-1 TGE inh 1.4.
For COC(=O)[C@H]1[C@H]2C[C@@H]3c4[nH]c5cc(OC)ccc5c4CCN3C[C@H]2C[C@@H](OC(=O)c2cc(OC)c(OC)c(OC)c2)[C@@H]1OC the results were BCLXL inh 6.3, MCL1-BIM inh -6.7 and GLD-1 TGE inh -7.2.
For COc1cccc(C(=O)Nc2ccc3nc(N4CCN(c5ncccn5)CC4)cc(C)c3c2)c1OC the results were Mcl-1 Bim block 6.0, BCLXL inh -2.1, MCL1-BIM inh -14.9, Mcl1-Noxa inh 73.7*, GLD-1 TGE inh -8.6 and Mcl1 Bid PPI 82.8*.
Cc1ccc(SCCOCCN2CCc3ccccc3C2)cc1 was read as Mcl-1 Bim block -7.0, BCLXL inh -1.3, MCL1-BIM inh 1.1, Mcl1-Noxa inh 29.8, GLD-1 TGE inh 3.9 and Mcl1 Bid PPI 29.4.
`COc1ccc(/C=N/NC(=O)c2nn(-c3ccc(C)c(C)c3)c(=O)c3ccccc23)cc1` gave Mcl-1 Bim block -3.0, BCLXL inh -4.8, MCL1-BIM inh 1.4, Mcl1-Noxa inh 5.1, GLD-1 TGE inh 2.9 and Mcl1 Bid PPI 4.6.
`CCOC(=O)C1=C(CSc2nc3c(cc2C#N)CN(C)CC3)OC(N)=C(C#N)C1c1ccc(F)cc1` (stereo not drawn) gave Mcl-1 Bim block 0.0, BCLXL inh 39.3*, MCL1-BIM inh 42.9*, Mcl1-Noxa inh 13.7, GLD-1 TGE inh 25.1 and Mcl1 Bid PPI -62.2.
`CC(C)Nc1ccc(C(CC(N)=O)NC(=O)Cc2ccc(Br)cc2)cc1[N+](=O)[O-]` (stereo not drawn) gave BCLXL inh -17.4, MCL1-BIM inh -24.2, Mcl1-Noxa inh -12.2, GLD-1 TGE inh -12.6 and Mcl1 Bid PPI -33.1.
For COc1ccccc1C1CC(c2ccccc2)Nc2ncnn21 (stereo not drawn) the results were Mcl-1 Bim block -4.0, BCLXL inh 4.8, MCL1-BIM inh 2.1, Mcl1-Noxa inh 14.1, GLD-1 TGE inh -4.1 and Mcl1 Bid PPI 97.3*.
`Cn1c(N)c(C(=O)Nc2ccc3ccccc3c2)sc1=S` gave Mcl-1 Bim block -9.0, BCLXL inh -7.8, MCL1-BIM inh -12.5, Mcl1-Noxa inh 66.0*, GLD-1 TGE inh -10.4 and Mcl1 Bid PPI 44.5.
CN(Cc1ccco1)S(=O)(=O)c1ccc(CN2C(=O)c3cccnc3C2=O)s1 was read as BCLXL inh 4.1, MCL1-BIM inh -2.5 and GLD-1 TGE inh -2.4.
Screening O=C(Nc1ccc(Br)cc1)C1OCCc2ccccc21 (stereo not drawn) returned BCLXL inh 2.5, MCL1-BIM inh -1.4, Mcl1-Noxa inh 5.0, GLD-1 TGE inh 6.0 and Mcl1 Bid PPI -9.5.
`CCN1CCN(C(c2cccs2)C(C)NC(=O)c2cccc(OC)c2OC)CC1` (stereo not drawn) gave Mcl-1 Bim block -5.0, BCLXL inh 3.3, MCL1-BIM inh 4.2, Mcl1-Noxa inh 52.2*, GLD-1 TGE inh 4.8 and Mcl1 Bid PPI -43.1.
O=C(Nc1ccc2[nH]c(=S)sc2c1)Nc1ccccc1F was read as BCLXL inh 9.8, MCL1-BIM inh 6.5, Mcl1-Noxa inh 55.5*, GLD-1 TGE inh 4.2 and Mcl1 Bid PPI -147.1.
Screening COc1cc(C(=O)Nc2ccc3c(c2)C(=O)c2ccccc2C3=O)cc(OC)c1OC returned Mcl-1 Bim block -2.0, BCLXL inh 4.9, MCL1-BIM inh -3.8, Mcl1-Noxa inh 85.1*, GLD-1 TGE inh 6.9 and Mcl1 Bid PPI 76.5*.
CC1(C)Cc2c(cnn2-c2ccccc2)C(NC(=O)c2ccc[n+]([O-])c2)C1 (stereo not drawn) was read as BCLXL inh 1.3, MCL1-BIM inh 0.8 and GLD-1 TGE inh 0.5.
For Cc1ccc2nc(-c3ccc(NC(=O)COC(=O)c4ccc(=O)[nH]c4)cc3)sc2c1 the results were Mcl-1 Bim block 0.0, BCLXL inh -10.0, MCL1-BIM inh -35.3, Mcl1-Noxa inh 63.4*, GLD-1 TGE inh -3.1 and Mcl1 Bid PPI 49.9.
CNC(=S)Nc1ccc(C)c(NC(=S)NC)c1 was read as Mcl-1 Bim block -5.0, BCLXL inh 10.0, MCL1-BIM inh 11.6, Mcl1-Noxa inh 58.1*, GLD-1 TGE inh 7.9 and Mcl1 Bid PPI -20.2.

Screens deposited in PubChem BioAssay by several laboratories.
